Assay results as given in PubChem BioAssay (NCI).
About 83,000 compounds went through this panel and 20% of them were active in at least one assay; those are over-represented in the sample as a whole.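 Single-concentration screen, 48 h exposure, 96-well plates. Endpoint: percent growth. Below 10 = active.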 A number with no mark means an inactive call. The source made the active and inactive calls.

Assays:
Assay in all cases: NCI-60 one-dose screen, 48 h (100 = growth as untreated, 0 = no growth, -100 = all killed)
Conditions in all cases: 10 µM unless noted
SR leukemia = tested on: SR leukemia
RPMI-8226 leukemia = tested on: RPMI-8226 leukemia
OVCAR-8 ovarian = tested on: OVCAR-8 ovarian
OVCAR-4 ovarian = tested on: OVCAR-4 ovarian
SK-OV-3 ovarian = tested on: SK-OV-3 ovarian
IGROV1 ovarian = tested on: IGROV1 ovarian
OVCAR-3 ovarian = tested on: OVCAR-3 ovarian
HS 578T breast = tested on: HS 578T breast
NCI/ADR-RES ovarian = tested on: NCI/ADR-RES ovarian
T-47D breast = tested on: T-47D breast
BT-549 breast = tested on: BT-549 breast
MDA-MB-435 melanoma = tested on: MDA-MB-435 melanoma
SW-620 colon = tested on: SW-620 colon
MCF7 breast = tested on: MCF7 breast
HCT-116 colon = tested on: HCT-116 colon
HCC-2998 colon = tested on: HCC-2998 colon
KM12 colon = tested on: KM12 colon
OVCAR-5 ovarian = tested on: OVCAR-5 ovarian

Row | Structure (SMILES) | growth (SR leukemia) | growth (RPMI-8226 leukemia) | growth (OVCAR-8 ovarian) | growth (OVCAR-4 ovarian) | growth (SK-OV-3 ovarian) | growth (IGROV1 ovarian) | growth (OVCAR-3 ovarian) | growth (HS 578T breast) | growth (NCI/ADR-RES ovarian) | growth (T-47D breast) | growth (BT-549 breast) | growth (MDA-MB-435 melanoma) | growth (SW-620 colon) | growth (MCF7 breast) | growth (HCT-116 colon) | growth (HCC-2998 colon) | growth (KM12 colon) | growth (OVCAR-5 ovarian)
1 | Oc1c(CN2CCCC2)cc(COCc2ccc(Br)cc2)c2cccnc12 | 3.12% (active) | 1% (active) | -27% (active) | -5.71% (active) | -17.4% (active) | -6.09% (active) | -4.02% (active) | 45.2% | -40.9% (active) | -7.63% (active) | 14.9% | 24.1% | 5.64% (active) | 11.7% | 1.8% (active) | 21.5% | 20.6% | 
2 | Cn1c(-c2c(N)n(Cc3cccnc3)c3nc(C#N)c(C#N)nc23)nc2ccccc21 | 40.1% | 94.5% | 80.5% | 102% | 116% |  | 99.5% | 106% | 95.5% | 92.1% |  | 89.3% | 95.3% | 103% | 44.5% | 100% | 82.8% | 
3 | COc1ccccc1NC(=O)N/C(N)=N/c1nc2ccccc2s1 | 9.32% (active) | 9.34% (active) | 27.1% |  | 40.5% | 21.8% | -18.9% (active) | 27.9% | 4.92% (active) | 52.2% | 50.8% | -18.6% (active) | 25.6% | 20.3% |  |  | 10.4% | 34.8%
4 | CC/C=C\C[C@H](O)C/C=C1/C(=O)C=C[C@@H]1C/C=C\CCCCO | -5.23% (active) | -12.9% (active) | -27.5% (active) | 49.7% | 83.2% | 15.5% | 2.43% (active) | 75.6% | 9.46% (active) | 21.6% | -8.67% (active) | -5.88% (active) | -12.4% (active) | 13.3% | -64.6% (active) | 6.24% (active) | -16.1% (active) | 
5 | N#Cc1c(-c2cccc(Cl)c2)cc(-c2cccc(Cl)c2)[nH]c1=O | 29.6% | 57.2% | 87.3% |  | 82.6% | 70.8% | 64.1% | 56.8% | 64.6% | 79.2% |  | 0.951% (active) | 50.2% | 53.8% |  | 82.6% | 56.1% | 101%
6 | O=c1c2c3c(sc2n2c(-c4cc(-c5ccccc5)nn4-c4ccccc4)nnc2n1Cc1ccccc1)CCCC3 | 13.2% | 14.2% | 49.5% |  | 133% |  | 101% | 356% | 80.4% |  | 97.4% | 85.2% | 83.2% | 68.3% | 55.4% |  | 84.1% | 113%
7 | COc1ccc(-c2csc(C3=C(O)CN(C(C)C)C3=N)n2)cc1OC | 57% | 56.3% | 91% |  | 124% |  | 117% | 110% | 98.5% | 91.4% | 112% | 116% | 104% | 129% | 96.3% |  | 99.6% | 96.6%
8 | Cc1cc(NCCCCNc2ccnc3cc(Cl)ccc23)nc(Nc2ccc(C(=O)N3CCCC3)cc2)n1 | -28.9% (active) | 2.17% (active) | 11.5% |  | 106% | 81.9% | 60.6% | 89.8% | 94.8% | -31.2% (active) | 93.2% | -45% (active) | -11.8% (active) | 12.7% | 2.57% (active) | 8.57% (active) | 55.7% | 108%
9 | O=C1/C(=C/c2ccc(F)cc2)C=C(c2ccccc2)N1CCc1ccccc1 | 46.5% | 89.3% |  | 39.3% | 29.1% | 62.3% | 53.1% | 42.1% | 58.2% | 52.1% | 79.3% | 65.4% | 70% | 50.4% | 29.4% | 85% | 62.2% | 78.7%
10 | Cc1cc(NCc2cc(Nc3ccnc4cc(Cl)ccc34)ccc2F)nc(Cl)n1 | 12% | 29.6% | 35.9% |  | 70.2% | 57% | 57.2% | 57.7% | 35.7% | 28% | 54.6% | 37% | 57% | 30% | 30.5% | 63.2% | 64.7% | 74.2%
11 | O=C(c1ccccc1)N1N=C(c2ccccc2)CC1c1nnc2n(Cc3ccccc3)c(=O)c3c4c(sc3n12)CCCC4 (centres undefined) | -16.1% (active) | 91.6% | 106% | 108% | 106% |  | 112% | 109% | 118% | 122% | 115% | 97.9% | 105% | 96.4% |  | 125% | 82.4% | 133%
12 | NC(=N\N=C/c1ccccc1[N+](=O)[O-])/C(N)=N\N=C/c1ccccc1[N+](=O)[O-] | 107% | 88.2% | 109% | 111% | 102% | 136% | 116% |  | 114% | 104% | 116% | 101% | 105% | 105% | 108% | 108% | 104% | 
13 | Cn1c2c(c3ccc(Cl)c(Cl)c31)C(C#N)C1(CCNCC1)NC2=O (centres undefined) | 13.6% | 14.2% | 67.8% |  | 68.7% | -19.3% (active) | 48.1% | 35.1% | 68.5% | 46.8% | 45% |  | 30.5% | -12.3% (active) |  | -17.8% (active) | 31.7% | 62.1%
14 | CN1CCN(CCCOc2ccc3nc(Nc4ccc(F)c(F)c4)ccc3c2)CC1 | -6.22% (active) | 28.8% | 53.1% | 51.2% | 49.6% | 58.9% | 67.4% | 33.8% | 70.6% | 14.6% | 79.9% | -72.3% (active) | -32.2% (active) | 11.8% | 5.76% (active) | -24.6% (active) | 11.8% | 
15 | O=C(Nc1ccccc1)Nc1cccc(Oc2nnc(Cl)c3ccccc23)c1 | 18% | 35.1% | 15.5% |  | -0.5% (active) | 37.2% | 25.4% | 1.19% (active) | 16.9% |  | 47.7% | 48.6% | 73.4% | -4.15% (active) | 10.6% | 52.8% | 43.6% | 86.3%
16 | N#Cc1c(-c2cccc(Cl)c2)cc(-c2cccc(F)c2)[nH]c1=O | 104% | 65.4% | 93.5% |  | 102% | 94.4% | 92.7% |  | 98% | 84.5% | 86.4% |  | 97% | 89.2% | 88.5% | 106% | 87.9% | 95.8%
17 | Clc1cccc(Cl)c1C(Nc1nc2ccccc2s1)Nc1nc2ccccc2s1 |  | 5.02% (active) | 108% | 84.6% | 94.2% | -15.1% (active) | 114% | 106% | 108% | 95.7% | 92.1% | 107% | 106% | 91.3% | 99.1% | 117% | 98.7% | 90.3%
18 | CCN(CC)CCCCCCNc1cc(OC)c(Cl)c2cccnc12 | 42.2% | 75.3% |  | 73.6% | 92.5% | 86.6% | 66.9% | 58.8% | 79.3% | 81.4% | 93.5% | 14.7% | 81.2% | 66.7% | 70.8% | 82.1% | 76.9% | 83%
19 | COc1nc2c(c(=O)n1C)CN(c1ccccc1)C(=O)CN2C | 51.5% [100 µM] |  | 47.4% [100 µM] | 53.4% [100 µM] | 62.5% [100 µM] | 37.6% [100 µM] | 56.5% [100 µM] | 59.9% [100 µM] | 54.2% [100 µM] | 26.8% [100 µM] |  | 66.2% [100 µM] | 69.3% [100 µM] | 24.2% [100 µM] | 49.1% [100 µM] | 90.4% [100 µM] | 39.1% [100 µM] | 79.9% [100 µM]
